Laboratory results taken from PubChem BioAssay.
Active and inactive are the calls of the source.

Experiments:
[1] = small molecules captured by biotinylated probe aFSTL3 – biochemical, small-molecule microarray, fluorescence 635/667, stem cell growth factor project, primary screen (AID 1064); conditions: higher = more signal;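 note: measures binding of the biotinylated anti-FSTL3 antibody to printed compounds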
[2] = binders from COS7 lysate, DM2A8 probe, primary screen, torsin A project, cell lysate, small-molecule microarray, fluorescence 635/667 (AID 1065); conditions: higher = more signal, COS7 lysate expressing mutant human TOR1A
[3] = small molecules captured by biotinylated probe aFGF2 – biochemical, small-molecule microarray, fluorescence 635/667, stem cell growth factor project, primary screen (AID 1067); conditions: higher = more signal;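 note: measures binding of biotinylated aFGF2 protein to printed compounds on slides; z-score merges feature fluorescence and signal-to-noise across triplicate slides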
[4] = small molecules captured by biotinylated probe aFGF10 – biochemical, small-molecule microarray, fluorescence 635/667, stem cell growth factor project, primary screen (AID 1071); conditions: higher = more signal;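 note: score merges 667 nm spot intensity and signal to noise from triplicate slides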
[5] = molecular target: Neurogenic locus notch homolog protein 2 (Homo sapiens) (UniProt Q04721); test: small molecules binding Notch2 protein – biochemical, small-molecule microarray, 635 nm fluorescence, stem cell growth factors, primary screen (AID 1073); conditions: higher = more signal
Sequence of Neurogenic locus notch homolog protein 2 (Homo sapiens) (Q04721 whole entry, looked up, canonical isoform): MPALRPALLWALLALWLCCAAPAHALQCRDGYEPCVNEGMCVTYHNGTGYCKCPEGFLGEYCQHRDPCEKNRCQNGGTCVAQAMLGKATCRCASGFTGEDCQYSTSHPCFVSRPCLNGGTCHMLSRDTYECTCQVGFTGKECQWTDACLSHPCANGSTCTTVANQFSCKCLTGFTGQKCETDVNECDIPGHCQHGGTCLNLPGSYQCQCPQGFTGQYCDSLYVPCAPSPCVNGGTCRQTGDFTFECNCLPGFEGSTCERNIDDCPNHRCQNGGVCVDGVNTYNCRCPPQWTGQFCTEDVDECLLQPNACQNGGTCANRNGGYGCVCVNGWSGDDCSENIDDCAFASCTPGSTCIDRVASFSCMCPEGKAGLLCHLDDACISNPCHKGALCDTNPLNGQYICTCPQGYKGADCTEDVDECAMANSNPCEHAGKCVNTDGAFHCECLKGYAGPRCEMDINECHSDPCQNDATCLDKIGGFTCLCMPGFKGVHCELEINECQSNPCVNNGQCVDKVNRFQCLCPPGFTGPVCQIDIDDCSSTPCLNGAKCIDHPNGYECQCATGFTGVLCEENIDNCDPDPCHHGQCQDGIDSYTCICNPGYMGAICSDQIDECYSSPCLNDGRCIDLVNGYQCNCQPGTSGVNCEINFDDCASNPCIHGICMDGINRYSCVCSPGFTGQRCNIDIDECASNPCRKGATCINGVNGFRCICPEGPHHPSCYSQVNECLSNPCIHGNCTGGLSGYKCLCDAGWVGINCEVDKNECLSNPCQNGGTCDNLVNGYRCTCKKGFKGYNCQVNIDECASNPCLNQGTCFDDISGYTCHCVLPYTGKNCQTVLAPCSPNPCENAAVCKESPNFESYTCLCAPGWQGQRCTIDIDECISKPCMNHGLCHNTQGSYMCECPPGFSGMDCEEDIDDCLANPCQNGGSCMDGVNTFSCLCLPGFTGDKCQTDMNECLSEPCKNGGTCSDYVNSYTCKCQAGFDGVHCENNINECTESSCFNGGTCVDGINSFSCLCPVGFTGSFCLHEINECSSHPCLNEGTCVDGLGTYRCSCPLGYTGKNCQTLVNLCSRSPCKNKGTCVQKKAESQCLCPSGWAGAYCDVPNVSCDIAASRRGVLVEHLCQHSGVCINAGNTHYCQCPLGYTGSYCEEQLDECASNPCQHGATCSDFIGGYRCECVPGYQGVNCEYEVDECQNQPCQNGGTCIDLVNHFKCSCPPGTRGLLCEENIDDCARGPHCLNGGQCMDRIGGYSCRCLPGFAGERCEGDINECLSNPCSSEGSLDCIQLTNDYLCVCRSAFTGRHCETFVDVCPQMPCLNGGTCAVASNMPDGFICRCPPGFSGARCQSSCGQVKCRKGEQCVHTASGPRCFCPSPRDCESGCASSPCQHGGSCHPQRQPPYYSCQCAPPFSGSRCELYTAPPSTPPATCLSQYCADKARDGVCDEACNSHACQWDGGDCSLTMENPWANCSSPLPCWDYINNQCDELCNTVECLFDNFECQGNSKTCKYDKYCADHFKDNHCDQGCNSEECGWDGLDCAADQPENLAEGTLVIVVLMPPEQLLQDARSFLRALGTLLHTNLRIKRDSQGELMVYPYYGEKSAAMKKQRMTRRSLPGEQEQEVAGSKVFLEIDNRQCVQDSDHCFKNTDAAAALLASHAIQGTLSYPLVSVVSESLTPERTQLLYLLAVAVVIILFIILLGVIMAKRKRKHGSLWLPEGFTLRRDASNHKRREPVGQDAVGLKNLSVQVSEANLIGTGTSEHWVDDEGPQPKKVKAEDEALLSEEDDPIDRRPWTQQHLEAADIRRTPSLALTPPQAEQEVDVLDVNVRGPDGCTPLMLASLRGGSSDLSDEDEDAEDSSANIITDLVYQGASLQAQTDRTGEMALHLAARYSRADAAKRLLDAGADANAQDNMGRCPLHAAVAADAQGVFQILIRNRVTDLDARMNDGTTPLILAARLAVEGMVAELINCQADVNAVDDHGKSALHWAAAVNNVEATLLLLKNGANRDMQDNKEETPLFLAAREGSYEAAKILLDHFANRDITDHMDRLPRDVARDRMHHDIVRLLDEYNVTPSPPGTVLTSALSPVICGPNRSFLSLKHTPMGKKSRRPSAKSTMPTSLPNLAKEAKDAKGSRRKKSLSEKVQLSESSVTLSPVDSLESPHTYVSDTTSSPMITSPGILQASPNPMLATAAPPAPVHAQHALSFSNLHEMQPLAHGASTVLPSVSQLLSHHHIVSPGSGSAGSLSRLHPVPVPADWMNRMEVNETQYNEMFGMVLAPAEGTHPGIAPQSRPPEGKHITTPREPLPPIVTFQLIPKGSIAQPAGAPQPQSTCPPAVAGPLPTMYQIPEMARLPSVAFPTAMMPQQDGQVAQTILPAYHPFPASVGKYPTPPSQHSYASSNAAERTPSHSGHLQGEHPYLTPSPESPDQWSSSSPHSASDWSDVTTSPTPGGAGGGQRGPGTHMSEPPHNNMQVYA

[6] = molecular target: Pro-neuregulin-1, membrane-bound isoform (Homo sapiens) (UniProt Q02297); test: small molecules binding neuregulin-1 protein – biochemical, small-molecule microarray, fluorescence 635/667, psychiatric disease protein project, primary screen (AID 1075); conditions: NRG1 binding, 635 nm fluorescence, higher = more signal;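 note: score combines 667 nm spot fluorescence with signal to noise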
Sequence of Pro-neuregulin-1, membrane-bound isoform (Homo sapiens) (Q02297 whole entry, looked up, the tested form may be a part, canonical isoform): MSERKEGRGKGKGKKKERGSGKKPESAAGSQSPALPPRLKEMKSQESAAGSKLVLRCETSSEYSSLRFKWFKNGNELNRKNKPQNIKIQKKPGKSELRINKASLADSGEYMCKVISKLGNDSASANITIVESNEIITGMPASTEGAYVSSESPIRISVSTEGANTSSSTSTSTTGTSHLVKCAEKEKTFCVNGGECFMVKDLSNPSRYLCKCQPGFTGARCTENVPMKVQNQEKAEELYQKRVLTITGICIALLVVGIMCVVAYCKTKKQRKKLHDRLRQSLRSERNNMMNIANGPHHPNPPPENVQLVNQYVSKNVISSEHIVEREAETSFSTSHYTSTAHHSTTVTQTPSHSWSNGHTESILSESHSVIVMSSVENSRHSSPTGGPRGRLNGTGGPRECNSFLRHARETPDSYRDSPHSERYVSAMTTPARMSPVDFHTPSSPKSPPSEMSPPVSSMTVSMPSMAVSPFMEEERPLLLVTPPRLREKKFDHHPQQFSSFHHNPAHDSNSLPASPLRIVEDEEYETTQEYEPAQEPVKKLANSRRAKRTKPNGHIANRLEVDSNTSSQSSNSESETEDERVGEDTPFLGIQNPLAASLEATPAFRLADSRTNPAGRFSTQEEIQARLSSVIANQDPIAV

[7] = tested on: Neuregulin-1 EGF-like domain; test: small molecules binding NRG1 EGF domain – biochemical, small-molecule microarray, 635 nm fluorescence, primary screen (AID 1081); conditions: higher = more signal;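 note: binding of the protein to compounds printed on small-molecule microarray slides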
[8] = FRG1 expression reporter modulators in myotubes – cell-based, C2C12 myotubes, firefly/Renilla luciferase, luminescence, FRG1 inhibition for FSHD, primary screen (AID 1084); conditions: FRG1 promoter luciferase, higher = more signal, called active from +8 up or from −8 down
[9] = small molecules captured by biotinylated probe aFST – biochemical, small-molecule microarray, fluorescence 635/667, stem cell growth factor project, primary screen (AID 1086); conditions: higher = more signal;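 note: score merges 667 nm fluorescence with signal-to-noise of each printed compound spot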
[10] = binders of probe aHhip on microarray, primary screen, stem cell growth factor project, biochemical, small-molecule microarray, fluorescence 635/667 (AID 1087); conditions: higher = more signal;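 note: score merges spot fluorescence at 667nm with spot signal to noise ratio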
[11] = tested on: PRMT1 (protein arginine N-methyltransferase 1); test: small molecules binding arginine methyltransferase PRMT1 – biochemical, small-molecule microarray, 635 nm fluorescence, primary screen (AID 1088); conditions: higher = more signal;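 note: binding of Prmt1 protein to compounds spotted on small-molecule microarray slides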
[12] = growth effects on S. cerevisiae YJM789 – YJM789 clinical isolate, OD600, 24 h, basal, primary screen (AID 1089); conditions: higher = more signal, called active from +8 up or from −8 down;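 note: growth of clinical yeast isolate S. cerevisiae YJM 789 seeded 1000 cells per well; test concentration not given here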
[13] = S. pombe growth modifiers, basal conditions – strain 972, OD600, 24 h, no modulator, primary screen (AID 1090);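 note: basal condition with compound alone and no growth modifier present; test concentration not given here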; conditions: S. pombe 972 growth, higher = more signal, called active from +8 up or from −8 down
[14] = budding yeast growth modifiers under rapamycin – strain BY4716, OD600, 96 h, primary screen (AID 1091); note: test concentration not given here; conditions: S. cerevisiae BY4716 + rapamycin, higher = more signal, called active from +8 up or from −8 down
[15] = molecular target: Torsin-1A-interacting protein 2 (Homo sapiens) (UniProt Q8NFQ8); test: small molecules binding lysate-expressed LULL1 – cell lysate, human LULL1 lysate, 635/667 nm fluorescence, primary screen (AID 1092); conditions: small-molecule microarray, hLULL1 lysate binding, 635 nm fluorescence; higher = more signal;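 note: probe is lysate of COS7 cells overexpressing human LULL1; score merges per-feature 667 nm fluorescence with signal-to-noise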
Sequence of Torsin-1A-interacting protein 2 (Homo sapiens) (Q8NFQ8 whole entry, looked up): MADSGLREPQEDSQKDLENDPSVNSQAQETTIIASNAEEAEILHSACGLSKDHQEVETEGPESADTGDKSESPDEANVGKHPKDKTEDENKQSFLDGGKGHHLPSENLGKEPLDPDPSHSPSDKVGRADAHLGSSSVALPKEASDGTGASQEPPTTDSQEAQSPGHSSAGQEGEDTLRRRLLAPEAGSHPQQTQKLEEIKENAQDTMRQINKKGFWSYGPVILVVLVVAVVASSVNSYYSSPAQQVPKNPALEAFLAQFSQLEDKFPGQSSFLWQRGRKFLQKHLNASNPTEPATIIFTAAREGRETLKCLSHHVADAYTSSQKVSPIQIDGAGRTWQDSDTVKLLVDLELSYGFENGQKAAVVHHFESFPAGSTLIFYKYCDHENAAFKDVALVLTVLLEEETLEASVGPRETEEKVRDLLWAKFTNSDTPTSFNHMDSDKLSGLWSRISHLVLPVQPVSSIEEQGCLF

[16] = optical density change of DRC41 E. coli – strain DRC41, OD650, 24 h, E. coli filamentation project, primary screen (AID 1093);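 note: MC1000 strain lacking acrAB efflux and sulA so SOS filamentation is blocked; test concentration not given here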; conditions: E. coli DRC41 growth, higher = more signal, called active from +8 up or from −8 down
[17] = probe aLefty2 binding to arrayed compounds – biochemical, biotinylated probe, 635/667 nm fluorescence, primary screen (AID 1094); conditions: small-molecule microarray, higher = more signal;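 note: score merges spot fluorescence near 667 nm with spot signal-to-noise ratio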
[18] = tested on: Noggin (protein binding on small-molecule microarray); test: small molecules binding Noggin protein – biochemical, 635/667 nm fluorescence, primary screen (AID 1095); conditions: 635 nm fluorescence, higher = more signal;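 note: score merges 667 nm feature fluorescence with signal to noise over triplicate slides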
[19] = molecular target: Neurogenic locus notch homolog protein 3 (Homo sapiens) (UniProt Q9UM47); test: small molecules binding NOTCH3 protein – biochemical, 635/667 nm fluorescence, primary screen (AID 1096); conditions: small-molecule microarray, 635 nm fluorescence, higher = more signal
[20] = probe aEGFR binding to arrayed compounds – biochemical, biotinylated probe, 635/667 nm fluorescence, primary screen (AID 1097); conditions: small-molecule microarray, higher = more signal;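 note: probe is a biotinylated anti-EGFR antibody binding compounds printed on slides; score combines fluorescence near 667 nm and signal to noise of each spot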

Structure (SMILES)	composite z-score [1]	composite z-score [2]	composite z-score [3]	composite z-score [4]	composite z-score [5]	composite z-score [6]	composite z-score [7]	z-score [8]	composite z-score [9]	composite z-score [10]	composite z-score [11]	z-score [12]	z-score [13]	z-score [14]	composite z-score [15]	z-score [16]	composite z-score [17]	composite z-score [18]	composite z-score [19]	composite z-score [20]
CCCCCN1CC=CC23O[C@@H]4/C=C\CCCOC(=O)C4[C@H]2C(=O)N(C(CO)C(C)C)[C@@H]3C1=O (stereo not given in full)	-0.101	-0.856	-0.103	-0.106	-0.65	-0.583	1.52	-0.196 (inactive)	-0.384	0.0854	0.0207	-0.215 (inactive)	-0.84 (inactive)	-0.809 (inactive)	0.868	1.65 (inactive)	-0.124	0.0296	0.243	-0.201
COCC(=C=CC[C@@H](O)c1ccccc1OCCO)C[C@@H](O)c1cc(Cl)cc(Cl)c1O	-0.685	0.528	-0.0276	1.14	1.09	0.935	1	-0.914 (inactive)	0.624	0.164	1.53	0.157 (inactive)	-0.563 (inactive)	0.0403 (inactive)	2.13	0.0142 (inactive)	-0.053	1.42	1.07	-0.0353
CN1C(=O)C2C=CC(C(O)c3ccc(-c4ccccc4)s3)N(N(c3ccccc3)c3ccccc3)C2C1=O (stereo not given)	0.415	-0.235	0.0034	0.199	1.15	0.782	0.949	0.685 (inactive)	0.422	0.248	0.668	0.187 (inactive)	0.947 (inactive)	1.33 (inactive)	1.93	-0.422 (inactive)	0.164	-0.132	1.12	-0.0003
CCCCc1cn(C[C@H](Cc2ccccc2)NC(=O)N[C@H](CO)CCc2oc(C(C)=O)c(C(=O)OC)c2C(=O)OC)nn1	-0.422	0.651	-0.166	0.864	1.56	0.979	1.32	0.833 (inactive)	0.839	-0.0994	1.54	-0.425 (inactive)	-0.0326 (inactive)	-0.173 (inactive)	1.7	0.0003 (inactive)	0.165	1.14	1.1	0.114
[N-]=[N+]=NCc1ccccc1[C@@H]1OC(c2ccc(OCCCO)cc2)=N[C@]1(Cc1ccccc1N=[N+]=[N-])C(=O)N1CCOCC1	0.36	0.485	0.321	0.636	1.66	1.77	1.1	-0.825 (inactive)	1.08	-0.0994	1.55	-1.29 (inactive)	-1.59 (inactive)	4.14 (inactive)	3.25	-0.667 (inactive)	0.295	1.04	1.04	0.246
C#CCN(CC1=CCCCC1)[C@H](c1ccccc1Br)[C@@H](O)Cc1ccccc1	0.727	0.518	-0.176	-0.123	-0.978	0.251	0.928	-2.16 (inactive)	-0.967	-0.166	0.249	0.119 (inactive)	-4.79 (inactive)	-0.655 (inactive)	1.04	1.79 (inactive)	-0.0724	-0.51	-0.721	-0.356
CCOC(=O)C[C@H]1[C@H](OC(=O)Cc2ccc3c(c2)OCO3)[C@@H](NC(=O)c2ccc(-c3ccccc3)cc2)c2cc(OCCCO)ccc2N1C(=O)Cc1ccc(OC)cc1	-0.429	0.816	-0.0636	0.412	0.819	0.337	0.269	-3.25 (inactive)	0.339	-0.415	0.81	-1.32 (inactive)	-1.09 (inactive)	0.105 (inactive)	0.826	1.09 (inactive)	0.0163	0.185	0.921	0.0881
CN1C(=O)C2C=CC(C(O)Cc3ccccc3)N(Nc3ccccc3)C2C1=O (stereo not given)	0.0217	-0.576	-0.116	0.294	1.21	1.38	1.13	0.84 (inactive)	0.0791	-0.236	0.0459	0.398 (inactive)	0.0113 (inactive)	-0.0322 (inactive)	3.43	-1.05 (inactive)	0.126	0.129	0.297	-0.071
COCCOC(=O)N1C(=O)[C@@]2(c3cc(C#Cc4ccc(OC)cc4)ccc31)[C@H](C(=O)N1CCCCCCC1)[C@H]1C(=O)O[C@H](c3ccccc3)[C@H](c3ccccc3)N1[C@@H]2c1ccc(OCCO)cc1	2.85	1.49	0.233	0.662	0.845	1.01	0.972	-0.738 (inactive)	2.43	3.2	1.55	-0.821 (inactive)	0.0405 (inactive)	3.27 (inactive)	2.29	2.36 (inactive)	1.59	2.1	1.01	0.4
C=CCNC(=O)[C@H]1[C@@H]2C(=O)O[C@@H](c3ccccc3)[C@@H](c3ccccc3)N2[C@@H](c2ccccc2OCCO)[C@]12C(=O)Nc1ccc(C#CC3=CCCCC3)cc12	-0.382	0.952	-0.0534	0.88	1.04	0.666	1.09	-2.87 (inactive)	0.185	0.0695	1.55	2.06 (inactive)	-1.27 (inactive)	4.78 (inactive)	2.58	1.25 (inactive)	-0.117	1.23	1.1	-0.0108
